Screens deposited in PubChem by National Center for Advancing Translational Sciences (NCATS).
KB-V1 cytotox: KB-V1 MDR subline cytotoxicity | hit rate 3.4% among 400,000 | Potency, µM (titrated, usually from 46.1 µM), hits mostly cytotoxic | KB-V1 MDR cells viability, CellTiter-Glo, 72 h; note: potency is the fitted concentration of half-maximal effect; % is set by controls: 0 for no effect and ±100 for the full control effect; nearly all actives have a fitted effect of over 60% in size
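Compound-treated KB-V1 multidrug-resistant cells, 72 h, 37 degrees C; viability by CellTiter-Glo. Fitted qHTS curves give the values.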
MCF10A rereplic: DNA re-replication induction in MCF 10a cells | Potency, µM (highest dose often 46.1 µM), for inactives: at the highest dose activity, positive = re-replication, hits mostly activators | MCF 10A DNA re-replication, Hoechst nuclear intensity, 48 h | AID 624296 | hit rate 2.9% among 350,000; note: potency is the fitted concentration of half-maximal effect; % of control where 0% means no effect; nearly all actives have a fitted effect of over 50% in size
SW480 rerep: inducers of DNA re-replication in SW480 colon cancer cells; Potency, µM (series often up to 46.1 µM), for inactives: top-dose re-replication activation, actives largely listed as activators; SW480 DNA re-replication, Hoechst DNA content imaging, 48 h; hit rate 1.8% among 340,000; note: potency is the fitted concentration of half-maximal effect; % of control where 0% means no effect; nearly all actives have a fitted effect of over 55% in size
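First, 250 cells per well were seeded. Next, compound or vehicle (23 nL) was pinned in, plates sat 48 hr at 37 C. Finally Hoechst was added for 40 min before fluorescence scanning.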
DRD3 antagonist: antagonists of human D3 dopamine receptor | hit rate 2.5% among 360,000 | P35462 | D3R cells, DiscoveRx beta-arrestin luminescence, antagonist mode; active compounds read low | max response, negative = inhibition, %; in the data active = max response below about -50%; inconclusive = no clear call, values can overlap the other calls; note: % is set by controls: 0 for no effect and ±100 for the full control effect
Target sequence (P35462 whole entry, looked up): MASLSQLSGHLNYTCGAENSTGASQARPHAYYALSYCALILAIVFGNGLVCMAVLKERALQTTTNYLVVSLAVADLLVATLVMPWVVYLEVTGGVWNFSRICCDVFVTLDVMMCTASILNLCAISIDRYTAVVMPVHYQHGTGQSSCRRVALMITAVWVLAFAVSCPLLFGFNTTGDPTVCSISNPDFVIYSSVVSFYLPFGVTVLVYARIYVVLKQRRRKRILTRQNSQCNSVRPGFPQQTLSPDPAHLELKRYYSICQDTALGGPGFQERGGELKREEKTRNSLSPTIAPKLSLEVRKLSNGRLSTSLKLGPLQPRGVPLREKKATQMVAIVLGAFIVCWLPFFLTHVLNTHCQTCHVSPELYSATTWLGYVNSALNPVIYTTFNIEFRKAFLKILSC
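Cells expressing the human receptor were seeded at 1500 cells/well, incubated overnight at 37 degrees C in 5% CO2, then exposed to library compounds with dopamine controls for 90 minutes at 37 degrees C before luminescent detection.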
KB-3-1 cytotox: KB-3-1 parental cell cytotoxicity | hit rate 1.4% among 400,000 | KB-3-1 viability, CellTiter-Glo ATP luminescence, 72 h | Potency, µM (doses to about 46.1 µM), usual class: cytotoxic; note: potency is the fitted concentration of half-maximal effect; % is set by controls: 0 for no effect and ±100 for the full control effect; nearly all actives have a fitted effect of over 60% in size
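Using CellTiter-Glo luminescence, growth of non-resistant KB-3-1 adenocarcinoma cells is assessed 72 h after pin-tool compound addition at 37 °C. Normalized responses across the concentration series yield fitted curves.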
D3 ag: D3 dopamine receptor (human) agonism. P35462. D3R DiscoveRx beta-arrestin cells, luminescence, 90 min. max activation, %. hit rate 0.58% among 410,000. AID 652048; in the data active = max activation above about 30%; note: 0% is about no effect
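Agonist mode: compounds and dopamine controls were applied to plated cells for 90 min at 37 degrees C after an overnight attachment at 1500 cells/well. Luminescent read-out followed 30 - 60 minutes at room temperature with DiscoveRx detection reagent.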
* = called active by the depositor; i = inactive; u = inconclusive; x = no result given. A selection: hits, their analogues and other compounds. The true share with any hit is near 8.9%. Unless noted, calls come from the whole dose curve; as a rule, active = well fitted curve in the direction sought with a large enough effect; inconclusive = small, poorly fitted or top-dose-only effect, or another doubt; inactive = no such curve, though single readings can be large; an effect the other way counts as inactive or inconclusive.

SMILES	KB-V1 cytotox	MCF10A rereplic	SW480 rerep	DRD3 antagonist	KB-3-1 cytotox	D3 ag
Cc1nn(Cc2n[nH]c(=S)n2Cc2ccccc2)c(C)c1Cl	i	14%	2%	-87*	i	-1
NC(c1csc(Nc2ccc(C(=O)c3ccccc3)cc2)n1)c1ccccc1Cl (stereo unspecified)	21µM*	x	x	7	u	3
COc1ccccc1N=Nc1nc(-c2ccccc2)c(-c2ccccc2)[nH]1	i	13%	1%	-75*	u	-30
Cc1csc(NC(=O)CCn2c(=O)sc3ccccc32)n1	23µM*	u	-9%	8	i	-2
CCCCn1c(=O)c2oc3ccccc3c2n(Cc2ccc(C)cc2)c1=O	u	x	x	x	i	-22
CN(C)c1ccc(/C=C(/C(=O)c2ccc(Cl)cc2Cl)n2cncn2)cc1	5.2µM*	u	18µM*	3	23µM*	-3
COc1ccc(C(C)NC(=O)c2ccc(Br)cc2)cc1OC (stereo unspecified)	16µM*	10%	-36%	-9	i	0
Cc1cn([C@H]2C[C@H](O)[C@@H](/C=C/C(=O)NCc3ccccc3)O2)c(=O)[nH]c1=O	i	x	x	-6	i	-1
O=C(c1ccc2c3n(nc2c1)-c1ccccc1CO3)N1CCCCC1	10µM*	2%	-5%	u	9.2µM*	9
COc1cccc(Cn2c(=O)sc3ccccc3c2=O)c1	i	6%	u	4	i	-2
CCCCC1=CC2=C(c3ccco3)C(=O)C(C)(OC(=O)c3ccc(OC)cc3)C(=O)C2=CN1CC1CC1 (stereo unspecified)	i	0%	u	-64*	i	-36
Cc1ccc(CN2CCCC2(C)C(=O)NC(C)C)cc1 (stereo unspecified)	i	x	x	6	i	4
O=S(=O)(Nc1cccc2cccnc12)c1ccc(S(=O)(=O)N2CCCC2)cc1	u	u	2.9µM*	-72*	i	-42
Cn1cccc1-c1cc2n(n1)CCC(=O)N2CC(=O)Nc1ccc(F)cc1Cl	i	x	x	x	i	2
CCCCCc1c(O)c2ccccc2[nH]c1=O	16µM*	-4%	-10%	-29	i	-5
CCc1ccc(/C=C2/Sc3ccccc3N(CC(=O)NCCCN3CCOCC3)C2=O)cc1	i	u	u	-22	i	-15
CC1C(=O)N(Cc2cn(CC3CCCCC3)nn2)CCS(=O)(=O)N1Cc1ccc(-c2ccc(Cl)c(Cl)c2)cc1 (stereo unspecified)	i	x	x	0	i	-10
Nc1nc(Cl)nc2c1ncn2[C@H]1C[C@H](O)[C@@H](CO)O1	u	u	u	-80*	u	14
O=C1CCCN1c1ccc(S(=O)(=O)N2CCC(c3ccccc3)CC2)cc1	2.6µM*	3%	-4%	4	i	1
Cc1c(-c2ccccc2)oc2c(C(=O)N3CCN(c4ccccc4F)CC3)cccc2c1=O	4.6µM*	0%	-4%	13	u	1
Cc1cc(C(=O)N/N=C/c2c3ccccc3cc3ccccc23)n[nH]1	18µM*	21µM*	u	-12	u	-12
CC(=O)NC(c1ccccc1)c1nc(-c2ccc(Cl)cc2)cs1 (stereo unspecified)	i	x	x	0	i	-4
COc1ccccc1N(C1=NCCCS1)S(=O)(=O)c1ccc(C(C)(C)C)cc1	23µM*	1%	13%	-12	u	-16
Cc1cc(/C=C/c2nc3ccccc3s2)ccc1N(C)C	i	x	x	x	i	x
CCC(C)Nc1ccc(NC(C)CC)cc1 (stereo unspecified)	u	2.6µM*	30%	-51*	u	0
O=C(Nc1ccc(Cl)cn1)c1cccc(S(=O)(=O)N2CCCCC2)c1	i	29%	4%	9	i	2
COc1cc2c(cc1OC)CN(C(=O)CCC(=O)c1ccc(F)cc1)CC2	u	u	u	3	16µM*	2
Cc1c(Cl)cccc1NC(=O)CCn1nc(C)c2c(C)n(-c3ccccc3)nc2c1=O	u	x	x	x	i	-10
